{
  "source": "PubChem BioAssay AID2320",
  "about": "(National Center for Advancing Translational Sciences (NCATS), 2010)",
  "note": "Results filed as inconclusive are left out. Values without a mark were called inactive. Calls of active or inactive are those of the source. Calls come from the whole dose curve. Potency is the fitted concentration of half-maximal effect.",
  "data": [
    {"assay": "A qHTS for Small Molecule Inhibitors of Shiga Toxin (Confirmatory); note: nearly all actives have a fitted effect of over 75% in size; for activity, positive = inhibition of toxin: 0% is about no effect", "conditions": "Cell-based Shiga toxin protection reporter assay; series mostly up to 38.3 µM; activity, positive = inhibition of toxin: at the top concentration", "units": {"activity, positive = inhibition of toxin": "%"}, "values": [
      {"smiles": "O=C(CSc1nnc(-c2ccccn2)o1)Nc1ccccc1C(F)(F)F", "Potency": "8.95 µM (active)"},
      {"smiles": "CCOC(=O)c1c(C)[nH]c(C2=NNC(=NC3CC3)SC2)c1C", "Potency": "0.0449 µM (active)"},
      {"smiles": "O=C(NCCc1c[nH]c2ccccc12)C(F)(F)F", "activity, positive = inhibition of toxin": -21.6},
      {"smiles": "COc1ccc(CNC(=O)C(OC(=O)c2ccco2)c2ccccc2F)cc1", "note": "(stereo not drawn)", "activity, positive = inhibition of toxin": -6.76},
      {"smiles": "CCc1nc2ccccc2c(=O)n1NCCc1ccccc1", "activity, positive = inhibition of toxin": 30.6},
      {"smiles": "CC1Cc2ccccc2N1Cc1cc(=O)n2ccsc2n1", "note": "(stereo not drawn)", "activity, positive = inhibition of toxin": -26.7},
      {"smiles": "CC(C)(C)C(=O)Cn1ncc(N2CCOCC2)c(Br)c1=O", "Potency": "22.5 µM (active)"},
      {"smiles": "CCCn1c(C)cc(/C=C(\\C#N)C(=O)OCC(=O)Nc2ccc(OC)c(Cl)c2)c1C", "Potency": "8.95 µM (active)"},
      {"smiles": "Cc1nc(SCC(=O)Nc2cc(C)on2)c2c3c(sc2n1)CCCC3", "activity, positive = inhibition of toxin": 40.1},
      {"smiles": "O=C(Nc1ccc(Cl)cc1)C1CCN(C(=O)c2cccs2)CC1", "activity, positive = inhibition of toxin": 22},
      {"smiles": "Cc1cc(C(=O)COC(=O)c2cccn2C)c(C)n1Cc1ccco1", "Potency": "0.252 µM (active)"},
      {"smiles": "CC(=O)N[C@@H](Cc1c[nH]c2ccccc12)C(=O)OCC(=O)Nc1ccc(Cl)c(S(=O)(=O)N(C)C)c1", "activity, positive = inhibition of toxin": 17.4},
      {"smiles": "NC(=O)[C@@H]1CCCN1C(=O)c1ccc2nc(Cc3cccc(Cl)c3)oc2c1", "activity, positive = inhibition of toxin": -4.22},
      {"smiles": "Nc1nc(-c2nn(Cc3ccccc3F)c3ncccc23)ncc1C1CC1", "activity, positive = inhibition of toxin": 13.7},
      {"smiles": "Cc1cccc(C(=O)Nc2scc(CC(C)C)c2C(=O)O)c1", "activity, positive = inhibition of toxin": -17.8},
      {"smiles": "COc1ccccc1CNC(=O)c1csc2c1CCCC2", "Potency": "10 µM (active)"},
      {"smiles": "CCOc1ccc2nc(SCC(=O)NC3CCCCC3)[nH]c2c1", "activity, positive = inhibition of toxin": -7.39},
      {"smiles": "Cn1c(=O)c2ncn(CC(=O)NCCOc3ccccc3)c2n(C)c1=O", "activity, positive = inhibition of toxin": -16.7}
    ]}
  ]
}
